Here are results for 11 compounds from PubChem BioAssay (NCATS).

The structures appear in SMILES notation. Where “and” joins values, the source holds several entries; their conditions need not be identical. Equal entries are not always repeated. Results filed as inconclusive are left out. Calls of active or inactive are those of the source. Unless noted, calls come from the whole dose curve.

The target of assay [1] is Ubiquitin carboxyl-terminal hydrolase 1 (Homo sapiens) (UniProt O94782). Description: Inhibitors of USP1/UAF1: Pilot qHTS (AID 504865; active = well fitted inhibition curve with a large enough effect;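 note: rhodamine fluorescence freed from ubiquitin-rhodamine substrate followed over time; top concentration of the series differs between compounds; % is set by controls: 0 for no effect and ±100 for the full control effect; nearly all actives have a fitted effect of over 35% in size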). In outline: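 Deubiquitinase activity followed as kinetic rhodamine fluorescence release from 150 nM Ub-Rho. 1 nM USP1/UAF1 with compound, after 15 min room-temperature preincubation, in HEPES pH 7.8 buffer containing TCEP, EDTA, BSA and Tween-20.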
For orientation: Quantitative high-throughput screening tests each substance at several concentrations.

In assay [2] the target is Peroxisome proliferator-activated receptor gamma (Homo sapiens) (UniProt P37231). Description: qHTS assay for small molecule agonists of peroxisome proliferator-activated receptor gamma signaling (AID 588536; active = well fitted curve in the direction sought with a large enough effect in the signal ratio, with a control signal flat, not every such curve was filed as active; the % refers to the signal ratio;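 note: 0% = DMSO basal wells and 100% = rosiglitazone at 2 µM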). In outline:
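This is an agonist-mode beta-lactamase reporter assay in HEK293 PPAR-gamma-UAS-bla cells with 1% charcoal/dextran FBS. Compound titrations ran 16 h at 37 C before CCF4 detection. EC50 and efficacy are Hill fits scaled to 2 uM rosiglitazone (100%) and DMSO basal.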

In assay [3] the target is Bile acid receptor (Homo sapiens) (UniProt Q96RI1). Description: qHTS assay for small molecule antagonists of farnesoid X receptor signaling (AID 588526). Note: % is set by controls: 0 for no effect and ±100 for the full control effect. Put shortly:
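Antagonist mode: titrated compounds tested against chenodeoxycholic acid stimulation (normalized to 50 uM CDCA and DMSO) in GeneBLAzer HEK293T cells for 16 h. Beta-lactamase read by CCF4 fluorescence; IC50 from Hill fits.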

The target is the same in assay [4]. In words: qHTS assay for small molecule agonists of farnesoid X receptor signaling (AID 588527).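 Note: series mostly up to about 77 µM; 0% = vehicle basal and 100% = reference agonist.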 Particulars: HEK293T FXR-UAS-bla, beta-lactamase ratio, 16 h; stronger effect = higher value. In outline:
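Agonist-mode beta-lactamase reporter in GeneBLAzer FXR-UAS-bla HEK293T cells, titration up to 92 uM, 16 h exposure at 37 C, CCF4 fluorescence. Response scaled to DMSO (0%) and 100 uM chenodeoxycholic acid (100%), then Hill-fitted for EC50 and efficacy.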

For assay [5], the target named is Peroxisome proliferator-activated receptor delta (Homo sapiens) (UniProt Q03181). In words: qHTS assay for small molecule agonists of peroxisome proliferator-activated receptor delta signaling (AID 588534).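 Note: 0% = DMSO basal wells and 100% = positive control agonist at 10 µM.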 Put shortly: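 Titration series tested in agonist mode on beta-lactamase reporter cells; 18 hrs at 37 C after a 5 hr pre-incubation. Readout: CCF4 fluorescence, 2 hrs RT. Hill equation gives EC50 and maximal response.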

Assay [6] has the same target. In words: qHTS assay for small molecule antagonists of peroxisome proliferator-activated receptor delta signaling (AID 588535; active = well fitted inhibition curve with a large enough effect in the signal ratio, with a control signal flat, not every such curve was filed as active; the % refers to the signal ratio;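 for max response: cells co-treated with a PPAR-delta agonist as stimulator during compound exposure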). In outline: (§1)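 Beta-lactamase reporter read-out (405 nm excitation, 460/530 nm emission) after CCF4 loading for 2 hrs at RT. HEK293T PPAR-delta-UAS-bla cells, 2% charcoal/dextran FBS, compounds for 18 hrs at 37 C. Hill fit gave IC50 and efficacy.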

Assay [7] concerns the target Glucocorticoid receptor (Homo sapiens) (UniProt P04150). Description: qHTS assay for small molecule agonists of glucocorticoid receptor signaling (AID 588532; active = well fitted curve in the direction sought with a large enough effect in the signal ratio, with a control signal flat; the % refers to the signal ratio;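 note: 100% = dexamethasone at 0.1 µM and 0% = DMSO only wells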). The note with it: HeLa MMTV-bla, beta-lactamase ratio, agonist, 18 h; stronger effect = higher value; percent of dexamethasone control, DMSO zero. Put shortly: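 MMTV-bla HeLa beta-lactamase reporter cells in 1% charcoal/dextran FBS medium, compounds up to 92 uM for 18 h at 37 C, CCF4 readout; normalized to 0.1 uM dexamethasone (100%), EC50 and efficacy from Hill fits.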

The target in assay [8] is Estrogen receptor (Homo sapiens) (UniProt P03372). In words: qHTS assay for small molecule antagonists of estrogen receptor alpha signaling (AID 588513; active = well fitted curve in the direction sought with a large enough effect in the signal ratio, with a control signal flat, not every such curve was filed as active; the % refers to the signal ratio; note: % is set by controls: 0 for no effect and ±100 for the full control effect). In outline: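 Antagonist mode: inhibition of 0.5 nM 17-beta-estradiol-driven beta-lactamase reporter in HEK 293 ER-alpha-UAS-bla cells, 18 h at 37C, CCF4 readout after 2 h at RT. Normalised to estradiol and DMSO; titration fitted to Hill.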

Assay [9] shares this target. In words: qHTS assay for small molecule agonists of estrogen receptor alpha signaling (AID 588514).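 For activation: 0% = vehicle only and 100% = reference agonist.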 Note: nearly all actives have a fitted effect of over 70% in size. Note: potency is the fitted concentration of half-maximal effect. In outline: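 Read-out: CCF4 fluorescence from a beta-lactamase reporter in ER-alpha-UAS-bla HEK 293 cells after 18 hrs of compound exposure at 37 C. Normalized to 20 nM 17-beta-estradiol (100%) and DMSO (0%).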
Assay [10] is described as follows: qHTS assay for small molecule antagonists of peroxisome proliferator-activated receptor delta signaling (AID 588535).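 For max response: cells co-treated with a PPAR-delta agonist as stimulator during compound exposure.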 Particulars: HEK293T PPARd-UAS-bla, beta-lactamase FRET ratio, 18 h; 460 nm channel. In outline: as §1
Assay [11] has as its target Androgen receptor (Homo sapiens) (UniProt P10275). In words: qHTS assay for small molecule agonists of androgen receptor signaling (AID 588515; active = well fitted curve in the direction sought with a large enough effect in the signal ratio, with a control signal flat; the % refers to the signal ratio; note: % is set by controls: 0 for no effect and ±100 for the full control effect). Particulars: AR-UAS-bla HEK293, beta-lactamase ratio, agonist 16 h; stronger effect = higher value. Put shortly:
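Stimulation of an AR-responsive β-lactamase reporter in GripTite HEK293 cells was measured after 16 h compound exposure at 37 °C, via CCF4 fluorescence after 2 h RT. EC50 from Hill fits, normalized to R1881 at 30 nM.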

The target is the same in assay [12]. In words: qHTS assay for small molecule antagonists of androgen receptor signaling (AID 588516; active = well fitted curve in the direction sought with a large enough effect in the signal ratio, with a control signal flat, not every such curve was filed as active; the % refers to the signal ratio; note: % is set by controls: 0 for no effect and ±100 for the full control effect). Put shortly: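 Antagonist mode: inhibition of R1881-stimulated (10 nM final) bla reporter in GeneBLAzer AR HEK 293 cells, 16 h at 37C, compounds titrated. IC50 and efficacy from Hill-equation fits of 405/460–530 nm FRET ratios.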

Androgen receptor (Homo sapiens), sequence (P10275 whole entry, looked up): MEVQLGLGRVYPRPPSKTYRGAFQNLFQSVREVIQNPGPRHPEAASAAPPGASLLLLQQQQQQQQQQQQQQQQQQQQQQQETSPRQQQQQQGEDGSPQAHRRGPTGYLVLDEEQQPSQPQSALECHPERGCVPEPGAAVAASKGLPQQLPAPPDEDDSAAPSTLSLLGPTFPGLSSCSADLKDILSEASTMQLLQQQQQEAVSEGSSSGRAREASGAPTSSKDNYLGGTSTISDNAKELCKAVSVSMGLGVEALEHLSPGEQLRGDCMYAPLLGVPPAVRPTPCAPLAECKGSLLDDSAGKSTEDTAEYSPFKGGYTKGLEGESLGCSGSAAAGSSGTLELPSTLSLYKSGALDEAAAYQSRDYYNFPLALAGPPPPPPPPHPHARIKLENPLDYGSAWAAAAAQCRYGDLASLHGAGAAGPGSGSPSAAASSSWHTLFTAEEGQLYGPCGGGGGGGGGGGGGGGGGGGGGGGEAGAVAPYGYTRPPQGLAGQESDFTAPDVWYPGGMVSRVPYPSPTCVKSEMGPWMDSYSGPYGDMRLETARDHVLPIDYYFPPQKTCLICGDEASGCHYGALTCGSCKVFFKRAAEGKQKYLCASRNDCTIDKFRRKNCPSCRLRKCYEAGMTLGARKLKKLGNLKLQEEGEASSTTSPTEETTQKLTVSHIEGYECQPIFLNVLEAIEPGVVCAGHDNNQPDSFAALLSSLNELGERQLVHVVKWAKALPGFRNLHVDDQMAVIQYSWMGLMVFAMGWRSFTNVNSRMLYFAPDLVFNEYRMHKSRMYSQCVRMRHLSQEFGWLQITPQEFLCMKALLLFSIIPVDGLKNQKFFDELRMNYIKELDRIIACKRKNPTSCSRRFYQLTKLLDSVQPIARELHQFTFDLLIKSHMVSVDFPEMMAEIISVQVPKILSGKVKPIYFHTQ
Glucocorticoid receptor (Homo sapiens), sequence (P04150 whole entry, looked up): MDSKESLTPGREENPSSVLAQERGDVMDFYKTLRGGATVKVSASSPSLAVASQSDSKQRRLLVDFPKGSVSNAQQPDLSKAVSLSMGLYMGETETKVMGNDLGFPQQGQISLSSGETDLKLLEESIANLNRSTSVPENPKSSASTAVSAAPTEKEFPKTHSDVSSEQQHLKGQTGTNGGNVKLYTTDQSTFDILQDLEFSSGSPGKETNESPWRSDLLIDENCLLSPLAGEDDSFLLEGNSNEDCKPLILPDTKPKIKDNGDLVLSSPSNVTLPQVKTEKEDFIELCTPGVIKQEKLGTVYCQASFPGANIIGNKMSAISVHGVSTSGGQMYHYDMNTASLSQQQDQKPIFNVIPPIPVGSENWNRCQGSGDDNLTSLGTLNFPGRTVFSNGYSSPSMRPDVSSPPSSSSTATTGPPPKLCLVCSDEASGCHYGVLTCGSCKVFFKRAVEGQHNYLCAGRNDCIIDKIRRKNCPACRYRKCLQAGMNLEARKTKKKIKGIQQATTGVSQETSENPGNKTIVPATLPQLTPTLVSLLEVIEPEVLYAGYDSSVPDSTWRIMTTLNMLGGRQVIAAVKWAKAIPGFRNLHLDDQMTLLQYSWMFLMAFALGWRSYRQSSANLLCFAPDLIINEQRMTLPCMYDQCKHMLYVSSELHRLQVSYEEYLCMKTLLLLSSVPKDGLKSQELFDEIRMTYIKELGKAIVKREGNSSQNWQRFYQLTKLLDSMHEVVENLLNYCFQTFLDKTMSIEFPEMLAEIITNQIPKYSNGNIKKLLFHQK
Ubiquitin carboxyl-terminal hydrolase 1 (Homo sapiens), sequence (O94782 whole entry, looked up): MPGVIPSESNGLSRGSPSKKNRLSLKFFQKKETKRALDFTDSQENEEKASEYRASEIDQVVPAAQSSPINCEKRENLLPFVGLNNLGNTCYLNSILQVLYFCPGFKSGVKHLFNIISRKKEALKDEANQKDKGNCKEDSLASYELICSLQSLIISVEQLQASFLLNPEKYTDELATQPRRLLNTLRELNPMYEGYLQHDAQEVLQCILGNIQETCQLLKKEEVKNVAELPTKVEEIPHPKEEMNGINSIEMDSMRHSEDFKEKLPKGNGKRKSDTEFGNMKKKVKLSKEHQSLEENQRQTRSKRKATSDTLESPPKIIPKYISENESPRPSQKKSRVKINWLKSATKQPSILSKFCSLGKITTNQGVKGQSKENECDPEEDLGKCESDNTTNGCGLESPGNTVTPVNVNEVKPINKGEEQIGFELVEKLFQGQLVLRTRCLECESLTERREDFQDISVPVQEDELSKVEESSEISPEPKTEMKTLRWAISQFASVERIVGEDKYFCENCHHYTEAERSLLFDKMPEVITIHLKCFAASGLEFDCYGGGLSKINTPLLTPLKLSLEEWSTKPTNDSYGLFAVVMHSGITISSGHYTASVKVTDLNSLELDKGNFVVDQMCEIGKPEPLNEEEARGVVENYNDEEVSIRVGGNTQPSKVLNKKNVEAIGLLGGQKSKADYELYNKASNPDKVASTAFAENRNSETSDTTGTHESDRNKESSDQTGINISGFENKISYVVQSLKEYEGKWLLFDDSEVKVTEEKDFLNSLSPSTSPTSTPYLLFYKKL
Peroxisome proliferator-activated receptor delta (Homo sapiens), sequence (Q03181 whole entry, looked up): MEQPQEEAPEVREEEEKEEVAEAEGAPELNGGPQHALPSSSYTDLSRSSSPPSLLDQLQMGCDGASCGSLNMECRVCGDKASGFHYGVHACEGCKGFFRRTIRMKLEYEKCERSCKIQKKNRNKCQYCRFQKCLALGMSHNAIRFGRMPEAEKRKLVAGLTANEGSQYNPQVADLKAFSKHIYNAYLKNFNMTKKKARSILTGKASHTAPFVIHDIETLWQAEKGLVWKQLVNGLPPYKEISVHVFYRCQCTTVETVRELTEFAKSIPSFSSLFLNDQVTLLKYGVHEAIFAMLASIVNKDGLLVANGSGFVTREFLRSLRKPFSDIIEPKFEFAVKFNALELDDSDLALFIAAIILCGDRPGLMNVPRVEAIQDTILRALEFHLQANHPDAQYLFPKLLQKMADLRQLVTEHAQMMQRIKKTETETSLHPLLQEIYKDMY
Estrogen receptor (Homo sapiens), sequence (P03372 whole entry, looked up): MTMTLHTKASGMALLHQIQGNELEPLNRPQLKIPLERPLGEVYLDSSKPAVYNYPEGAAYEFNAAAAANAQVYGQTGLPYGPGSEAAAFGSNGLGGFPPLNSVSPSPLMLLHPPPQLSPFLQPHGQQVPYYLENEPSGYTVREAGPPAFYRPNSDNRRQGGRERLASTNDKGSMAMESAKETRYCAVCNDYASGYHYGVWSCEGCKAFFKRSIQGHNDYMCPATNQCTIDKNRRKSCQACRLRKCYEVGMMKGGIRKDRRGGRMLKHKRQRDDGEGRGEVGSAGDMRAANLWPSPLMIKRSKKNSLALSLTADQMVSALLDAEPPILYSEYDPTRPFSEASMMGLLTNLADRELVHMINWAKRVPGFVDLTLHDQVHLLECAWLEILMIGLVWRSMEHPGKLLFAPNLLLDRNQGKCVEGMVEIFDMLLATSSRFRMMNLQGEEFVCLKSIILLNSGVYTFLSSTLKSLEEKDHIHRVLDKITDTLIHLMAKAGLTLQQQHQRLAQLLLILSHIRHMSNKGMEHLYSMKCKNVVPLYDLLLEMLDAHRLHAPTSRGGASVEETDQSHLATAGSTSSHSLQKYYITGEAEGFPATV
Bile acid receptor (Homo sapiens), sequence (Q96RI1 whole entry, looked up): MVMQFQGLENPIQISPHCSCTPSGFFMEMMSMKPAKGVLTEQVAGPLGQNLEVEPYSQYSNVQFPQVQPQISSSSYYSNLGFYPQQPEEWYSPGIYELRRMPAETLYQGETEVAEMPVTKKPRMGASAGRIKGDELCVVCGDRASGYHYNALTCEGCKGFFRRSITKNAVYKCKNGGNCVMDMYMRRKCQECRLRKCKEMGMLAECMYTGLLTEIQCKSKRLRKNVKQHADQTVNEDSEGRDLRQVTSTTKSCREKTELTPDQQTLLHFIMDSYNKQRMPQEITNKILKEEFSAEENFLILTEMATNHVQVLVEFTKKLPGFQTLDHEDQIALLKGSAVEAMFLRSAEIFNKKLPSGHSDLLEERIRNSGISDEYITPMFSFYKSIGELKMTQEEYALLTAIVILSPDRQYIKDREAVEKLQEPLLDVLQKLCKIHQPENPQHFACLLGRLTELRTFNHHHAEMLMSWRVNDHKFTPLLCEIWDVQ
Peroxisome proliferator-activated receptor gamma (Homo sapiens), sequence (P37231 whole entry, looked up): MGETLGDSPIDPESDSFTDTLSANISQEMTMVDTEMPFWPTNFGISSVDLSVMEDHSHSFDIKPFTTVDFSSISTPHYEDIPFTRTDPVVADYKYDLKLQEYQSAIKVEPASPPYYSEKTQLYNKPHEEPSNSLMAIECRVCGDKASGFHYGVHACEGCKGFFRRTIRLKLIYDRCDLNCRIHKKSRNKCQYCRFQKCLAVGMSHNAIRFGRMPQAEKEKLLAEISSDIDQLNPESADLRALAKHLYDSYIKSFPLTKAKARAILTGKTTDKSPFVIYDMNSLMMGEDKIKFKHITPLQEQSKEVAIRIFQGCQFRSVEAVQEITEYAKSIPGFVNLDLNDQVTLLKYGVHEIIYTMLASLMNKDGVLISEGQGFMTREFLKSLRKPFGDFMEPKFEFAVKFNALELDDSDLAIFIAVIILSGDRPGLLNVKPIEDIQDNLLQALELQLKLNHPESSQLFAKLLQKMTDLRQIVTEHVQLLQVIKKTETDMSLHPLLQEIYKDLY

For the compound `Oc1cc(Cl)c(Cl)cc1Cl`, the Potency result in assay [1] was “inactive”. Also, the outcome in [2] was inactive.
Regarding `ClC1C(Cl)C(Cl)C(Cl)C(Cl)C1Cl` (centres undefined), the Potency result in assay [1] and in assay [3] was “inactive” each time. For the same compound, the activation in [4] was 1.57% (inactive) [middle of 4 runs]. Moreover, the call in assay [5], in assay [6] and in [2] was inactive.
In the case of `O=c1[nH]c(=O)n(Cl)c(=O)n1Cl`, the Potency result in [1] was “inactive”. Besides, the activation in [7] is 26.8% (inactive). Moreover, the call in [2] was inactive.
As for `CCOC(=O)c1ccccc1C(=O)OCC`, the Potency entry in assay [1], in [8] and in [9] was “inactive” in each case. In addition, in [7], the activation is -2.44% (inactive) and -3.91% (inactive). For the same compound, the compound was classed as inactive in assay [5], in [6] and in assay [2]. The max response in assay [10] is 24.2% and 33.2%.
Regarding `COCC(C)N(C(=O)CCl)c1c(C)csc1C` (centres undefined), the Potency entry in assay [1], in assay [9] and in assay [3] was “inactive” in each case. For the same compound, the activation in assay [4] is 0.208% (inactive); in assay [7], -2.08% (inactive). Besides, the call in assay [5] was inactive.
For the compound `C=CCN=C=S`, the Potency result in assay [1], in assay [8] and in [9] was “inactive” each time. Besides, in assay [4], the activation was -2.58% (inactive). The compound was called inactive in [5], in assay [6] and in assay [2]. In addition, the max response in assay [10] came out at 17.5%.
Consider `O=C(NCNC(=O)NC1C(=O)NC(=O)N1CO)NC1C(=O)NC(=O)N1CO` (centres undefined), for which the Potency entry in assay [1] and in [3] was “inactive” throughout. Also, the values for the activation in assay [11], in assay [4] and in [7] were 0.237% (inactive), 1.1% (inactive) and -2.2% (inactive), respectively. Further, the compound was classed as inactive in assay [5], in assay [6] and in assay [2]. In addition, the max response in [10] stood at 13.7%.
On to `O=C1CCO1`, for which the Potency entry in assay [1], in assay [8], in [9] and in assay [3] was “inactive” throughout. Besides, the activation was 25.6% (inactive) in assay [11], 0.979% (inactive) in assay [4] and -0.359% (inactive) in [7]. Moreover, the compound was called inactive in [12], in assay [5], in assay [6] and in [2]. Moreover, in assay [10], the max response was 13.3%.
Regarding `COC1=CC(=O)O[C@@H](/C=C/c2ccccc2)C1`, the Potency result in [3] was “inactive”. For the same compound, the results for the activation in assay [4] and in [7] were -0.876% (inactive) and -2.27% (inactive), respectively. Further, the result in [2] was inactive.
Regarding `CC(C)(C)c1cc(O)ccc1O`, the Potency entry in [1] and in [3] was “inactive” throughout. The activation was 0.716% (inactive) and -1.49% (inactive) and 4.72% (inactive) in assay [4]; 4.46% (inactive) and 3.75% (inactive) and 5.49% (inactive) in [7]. Besides, the result in assay [5] and in assay [6] was inactive. In assay [10], the max response came out at 24.1%.
For the compound `C[C@H]1CCC[C@H](O)CCCCCc2cc(O)cc(O)c2C(=O)O1`, in [1], the Potency result was “inactive”. In [9], the Potency was 141 nM (active). In addition, in [7], the activation is 9.28% (inactive). The outcome in assay [2] was inactive.
